The results in this text go back to PubChem BioAssay.

The experiment is described as follows: hepatitis C replication reporter changes, two-sided – Huh7 cells, luciferase reporter, HCV replication inhibitor project, primary screen (AID 1109).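 Also: huh7 hepatoma cells harbouring a luciferase neomycin HCV replicon reporter; test concentration not given here.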 As to conditions: Huh7 HCV replicon luciferase reporter, 48 h; higher = more signal. On the technique in general: In a reporter assay the amount or activity of a reporter protein is the signal.
Compound `CCOC(=O)C1=CCC(c2ccco2)N(S(=O)(=O)c2ccc(C)cc2)C1` (stereo not given) yielded a z-score of -2.3.
For the compound `COCCOC(=O)N1C(=O)[C@@]2(c3cc(C#CCC(C(=O)OC)C(=O)OC)ccc31)[C@H](C(=O)NC[C@H](O)c1ccccc1)[C@H]1C(=O)O[C@H](c3ccccc3)[C@H](c3ccccc3)N1[C@@H]2c1ccc(OCCO)cc1`, the z-score is -1.92.
`CCCNC(=O)[C@@]1(Sc2ccc(C)cc2)CC(=O)N(C(C)C)[C@@H]1c1ccc(CO)cc1I`: the z-score is -2.03.
With `COC(=O)[C@@]1(Cc2ccc(F)cc2)[C@H]2c3cc(C(=O)N4CCCC4)n(C)c3C[C@H]2CN1C(=O)c1ccccc1`, the z-score was -1.4.
Turning to `O=C1O[C@H](c2ccccc2)[C@H](c2ccccc2)N2[C@H]1[C@@H](C(=O)N1CCCCCCC1)[C@]1(C(=O)Nc3ccc(C#CC4(O)CCCCCC4)cc31)[C@H]2c1ccc(O)cc1`, the z-score was -1.36.
Consider `O=C1O[C@H](c2ccccc2)[C@H](c2ccccc2)N2[C@H]1[C@@H](C(=O)O)[C@]1(C(=O)Nc3ccc(C#CC4(O)CCCCCC4)cc31)[C@H]2c1ccc(O)cc1`, for which the z-score was -0.772.
`COCCOC(=O)N1C(=O)[C@@]2(c3ccccc31)[C@H](c1ccccc1OCCO)N1[C@H](c3ccccc3)[C@H](c3ccccc3)OC(=O)[C@H]1[C@@H]2C(N)=O` showed a z-score of -2.76.
The same measure for `NC(=O)[C@@H]1[C@H]2C(=O)O[C@H](c3ccccc3)[C@H](c3ccccc3)N2[C@H](c2ccc(OCCO)cc2)[C@@]12C(=O)Nc1ccc(C#CCCO)cc12`: -1.41; for `Cc1cccc([C@H]2C[C@H]3C(Br)=C[C@@H]2C(=O)[C@]32CO2)c1`: -2.5; for `COc1ccc(C#Cc2ccc3c(c2)[C@]2(C(=O)N3)[C@H](C(=O)Nc3nc4ccccc4s3)[C@H]3C(=O)O[C@H](c4ccccc4)[C@H](c4ccccc4)N3[C@@H]2c2ccccc2OCCO)cc1`: -1.67.
The figure for `C=CCNC(=O)[C@@H]1[C@H]2C(=O)O[C@H](c3ccccc3)[C@H](c3ccccc3)N2[C@H](c2ccc(OCCO)cc2)[C@@]12C(=O)N(C(=O)OCCOC)c1ccc(C#CCCO)cc12` is -0.459; for `COCC(=C=CC[C@@H](O)c1cccc(OCCO)c1)CCO` it is 0.22; for `COCCOC(=O)N1C(=O)[C@@]2(c3cc(C#CC4(O)CCCCCC4)ccc31)[C@H](C(=O)N1CCN(c3ncccn3)CC1)[C@H]1C(=O)O[C@H](c3ccccc3)[C@H](c3ccccc3)N1[C@@H]2c1ccccc1OCCO` it is -2.22.
In turn, `[N-]=[N+]=Nc1ccccc1C[C@]1(C(=O)O)N=C(c2ccc(OCCCO)cc2)O[C@H]1c1ccccc1N=[N+]=[N-]` gave a z-score of -1.02.
The compound `NC(=O)NCC#Cc1ccc2c(c1)[C@]1(C(=O)N2)[C@H](C(=O)N2CCN(c3ncccn3)CC2)[C@H]2C(=O)O[C@H](c3ccccc3)[C@H](c3ccccc3)N2[C@@H]1c1ccc(OCCO)cc1` had a z-score of -1.6.
With `CN(C)C(=O)[C@@]1(Cc2ccccc2)COC(c2ccc(OCCCO)cc2)=N1`, the z-score was -1.4.
`CCN(CC)c1ccc(N2CC=CC34O[C@@H]5C=CCCOC(=O)C5[C@H]3C(=O)N(CCO)[C@@H]4C2=O)cc1` (stereo not given in full) displayed a z-score of -0.362.
In the case of `C[C@@H]1ON(c2ccc(I)cc2)[C@H](c2ccc(OC(=O)OC(C)(C)C)cc2)[C@H]1C(=O)N1C(=O)OC[C@H]1Cc1ccccc1`, the z-score is -1.12.
`COc1cc(CO)cc(I)c1O[C@H]1C=C(C(=O)NCCO)C[C@@H](NCC2CCCCC2)[C@@H]1O` displayed a z-score of -1.58.
`C=CCNC(=O)[C@@H]1[C@H]2C(=O)O[C@H](c3ccccc3)[C@H](c3ccccc3)N2[C@H](c2ccc(O)cc2)[C@@]12C(=O)Nc1ccc(C#CCC(C(=O)OC)C(=O)OC)cc12` came in with a z-score of -2.11.
The compound `CCOC(=O)C1=C[C@@H](c2ccccc2)N(S(=O)(=O)c2ccc(C)cc2)[C@H]1c1ccccc1` yielded a z-score of 0.235.
`[N-]=[N+]=NC[C@H](Cc1ccccc1)NC(=O)c1ccccc1` had a z-score of 2.25.
Compound `COc1ccc(C(O)C2C=CC3C(=O)N(c4ccccc4)C(=O)C3N2Nc2ccccc2F)cc1` (stereo not given) gave a z-score of -0.139.
With `C#C[C@@H](CC)O[Si](C#CCCCC#N)(C(C)C)C(C)C`, the z-score was -0.923.
Consider `CCCCCCCCCCC(O)C1C=CC2C(=O)N(C)C(=O)C2N1Nc1cc(OC)c(OC)c(OC)c1` (stereo not given), for which the z-score is -2.01.
The compound `C=C[C@H](C)[C@H](OC(=O)Nc1ccc(OC)cc1)c1ccc(OCCO)cc1` came in with a z-score of 0.0055.
For `COCCOC(=O)N1C(=O)[C@@]2(c3cc(C#CC4(O)CCCCCC4)ccc31)[C@H](c1ccc(OCCO)cc1)N1[C@H](c3ccccc3)[C@H](c3ccccc3)OC(=O)[C@H]1[C@@H]2C(=O)Nc1nc2ccccc2s1`, the z-score was -2.43.
`O=c1cccc(-c2ccco2)o1` returned a z-score of -0.574.
In the case of `CN(C)C(=O)[C@@]1(Cc2ccccc2N=[N+]=[N-])N=C(c2ccc(OCCCO)cc2)O[C@H]1c1ccccc1`, the z-score was -2.52.
The figure for `CC(C)[C@H]1NC(=O)[C@@]23C(=O)N[C@@H](Cc4ccccc4)C2[C@H](C)[C@@]2(C)O[C@H]2C3/C=C/CCC/C=C/CNC(=O)[C@H](Cc2ccccc2)NC1=O` (stereo not given in full) is -0.565; for `C=CCC(OC(C)=O)[C@@H]1[C@@H](N(Cc2cc3ccccc3o2)C(=O)c2ccc(-c3ccccc3)cc2)c2cc(OCCCO)ccc2N1C(=O)Cc1ccc(OC)cc1` (stereo not given in full) it is -1.46.
Compound `[N-]=[N+]=NCc1ccccc1[C@H]1OC(c2ccc(OCCCO)cc2)=N[C@@]1(CCS(=O)(=O)c1ccccc1)C(=O)NCc1ccccc1` had a z-score of -2.04.
`CC(=O)n1cc(C(O)C2C=CC3C(=O)N(c4ccccc4)C(=O)C3N2Nc2ccc(C(C)C)cc2)c2ccccc21` (stereo not given): the z-score was -0.909.
`C=C(COC)C(=O)CC[C@H](OC(C)=O)c1ccc(OCCO)cc1` gave a z-score of -1.17.
On to `Cc1ccccc1C(O)C1C=CC2C(=O)NC(=O)C2N1Nc1ccc(Cl)cc1Cl` (stereo not given), for which the z-score was -0.595.
